{"source": "ChEMBL document CHEMBL1156829", "note": "Where “and” joins values, the source holds several entries; their conditions need not be identical. Equal entries are not always repeated. In all, about 5,400 compounds were measured (“IFI”: median about 2, highest 2% from about 22 on). What follows is part of a selection rich in the highest values, with near analogues and random picks from the rest."}
{"test": "NOVARTIS: Inhibition Frequency Index (IFI) - the number of HTS assays where a compound showed > 50% inhibition/induction, expressed as a percentage of the number of assays in which the compound was tested.", "type": "functional"}
{"molecule": "Cc1oc2c(cc(NS(=O)(=O)c3ccc(F)cc3)c3ccccc32)c1C(=O)OCc1ccccc1", "IFI": "0%"}
{"molecule": "c1cn2c(-c3ccc(N4CCOCC4)cc3)cnc2c(NCc2ccc3c(c2)OCO3)n1", "IFI": "0%"}
{"molecule": "Clc1ccc(-c2c[n+](-c3ccccc3)c3n2CCS3)cc1", "IFI": "0.725%"}
{"molecule": "Cc1oc2c(c1C(=O)N1CCC(C)CC1)C(=O)c1ccccc1C2=O", "IFI": "15.4%"}
{"molecule": "C=CCN1C=CC(=Cc2sc3ccccc3[n+]2C)c2ccccc21", "IFI": "17.6%"}
{"molecule": "COc1ccc2c(c1)[nH]c1c(N3CCN(C(c4ccccc4)c4ccccc4)CC3)ncnc12", "IFI": "8.77%"}
{"molecule": "COc1ccc(S(=O)(=O)N=C2C=C(Nc3ccccc3)C(=O)c3ccccc32)cc1", "IFI": "0%"}
{"molecule": "Cc1oc2c(c1C(=O)NCC1CCCO1)C(=O)c1ccccc1C2=O", "note": "(centres undefined)", "IFI": "17%"}
{"molecule": "Cc1cc(/C=C2/SC(=S)N(CC(=O)O)C2=O)c(C)n1-c1ccccc1", "IFI": "0%"}
{"molecule": "CCN1/C(=C/c2ccc3ccccc3[n+]2CC)Sc2c1ccc1ccccc21", "IFI": "24.1% and 14.3%"}
{"molecule": "C=CCSC1=NC2(CC(c3ccccc3)c3cc(Cl)c(O)cc3O2)CC(C)(C)N1", "note": "(centres undefined)", "IFI": "0%"}
{"molecule": "CC(/C=C/C(=O)NO)=C\\[C@@H](C)C(=O)c1ccc(N(C)C)cc1", "IFI": "22.6%"}
{"molecule": "O=C(c1cccc([N+](=O)[O-])c1)c1ccc(Cl)c(Cl)c1", "IFI": "0%"}
{"molecule": "Cc1onc(-c2ccccc2)c1C(=O)N1CCC(CNc2c(-c3ccc(F)cc3)nc3ccccn23)CC1", "IFI": "5.56%"}
{"molecule": "C[n+]1c(C=CNc2ccccc2)n(-c2ccccc2)c2ccc(Cl)cc21", "IFI": "12.5%"}
{"molecule": "Clc1ccc(C[n+]2cc(-c3ccccc3)n3c2CCC3)cc1Cl", "IFI": "3.77%"}
{"molecule": "CC(C)(C)NC(=O)C(c1ccc(F)cc1)N(CCCN1CCOCC1)C(=O)c1ccc(-c2ccccc2)[nH]1", "note": "(centres undefined)", "IFI": "3.16%"}
{"molecule": "CCN1C(=Cc2ccc3c4ccoc4ccc3[n+]2CC)C=Cc2c1ccc1occc21", "IFI": "28.6%"}
{"molecule": "COc1cc2c(OC3OCC(OC)C(OC)C3O)c3c(c(-c4ccc5c(c4)OCO5)c2cc1OC)C(=O)OC3", "note": "(centres undefined)", "IFI": "27.7%"}
{"molecule": "OC1(c2ccc3ccccc3c2)c2c(c3ccccc3c3ccccc23)C2=NCCN21", "note": "(centres undefined)", "IFI": "3.25%"}
{"molecule": "COc1cccc(CNc2ncnc3sc(C(=O)NCC4COCCO4)c(C)c23)c1OC", "note": "(centres undefined)", "IFI": "1%"}
{"molecule": "C=CC1(C)CC23CC(C(OC(=O)c4ccccc4)c4ccnc5ccccc45)N2CCC13", "note": "(centres undefined)", "IFI": "3.64%"}
{"molecule": "OC(Cn1nnc2ccccc21)Cn1c2ccc(Br)cc2c2cc(Br)ccc21", "note": "(centres undefined)", "IFI": "2.01%"}
{"molecule": "CC(=O)c1ccc2c3c(onc13)-c1ccccc1C2=O", "IFI": "0%"}
{"molecule": "Oc1ccc(-c2ccnc3cc(Cl)ccc23)cc1CNCC1(O)CCCCC1", "IFI": "2.59%"}
{"molecule": "O=C(CCl)Nc1ccc(OC(F)F)cc1", "IFI": "0%"}
{"molecule": "O=C(NN=Cc1ccc(O)cc1O)c1ccncc1", "IFI": "2.73%"}
{"molecule": "CC[n+]1c(/C=C/C=C2\\N(C)c3ccccc3C2(C)C)n(Cc2ccccc2)c2ccccc21", "IFI": "32.6%"}
{"molecule": "O=C1CCC(c2ccc(Cl)c(Cl)c2)c2ccc(O)cc21", "note": "(centres undefined)", "IFI": "0%"}
{"molecule": "COc1ccccc1CN1CCc2nc(-c3cnccn3)sc2C1", "IFI": "9.86%"}
{"molecule": "CC(=O)N(Cc1ccc(F)cc1)C1=C(NCc2ccccc2)C(=O)c2ccccc2C1=O", "IFI": "23.1%"}
{"molecule": "CN(C)CCNc1ncc(C(=O)NCc2ccccc2)c(NCCc2ccccc2)n1", "IFI": "1.92%"}
{"molecule": "CCS/C(Cl)=C(/NC(=O)c1ccccc1)[P+](c1ccccc1)(c1ccccc1)c1ccccc1", "IFI": "3.57%"}
{"molecule": "CC(C)(C)c1ccc(-c2c[n+](-c3ccccc3)c3n2CCCS3)cc1", "IFI": "23.1%"}
{"molecule": "Cc1ccccc1C[n+]1cc(-c2ccc(Cl)cc2)n2c1CCC2", "IFI": "7.14%"}
{"molecule": "CC(C)(C)CC(=O)NCc1ccc(OC2CCN(CC(c3ccccc3)c3ccccc3)CC2)cc1", "IFI": "7.04%"}
{"molecule": "O=C(c1ccc2nc(N3CCCCC3)sc2c1)N1CCN(Cc2ccc3c(c2)OCO3)CC1", "IFI": "2.86%"}
{"molecule": "CCOC(=O)c1c(C)n(-c2ccccc2)c2ccc(O)cc12", "IFI": "2.54%"}
{"molecule": "COc1cc2nc(Nc3ccc(F)cc3)nc(N)c2cc1OC", "IFI": "0%"}
{"molecule": "N#Cc1c(-c2ccccc2)cc(N2CCN(Cc3ccc(Cl)cc3)CC2)n2c1nc1ccccc12", "IFI": "7.5%"}
{"molecule": "COc1cc(NC(C)CCCN(Cc2ccc(Cl)cc2)C(=O)Nc2cccc(C(F)(F)F)c2)c2ncccc2c1", "note": "(centres undefined)", "IFI": "2.7%"}
{"molecule": "CCCCNC(=O)NC(Cc1c[nH]c2ccccc12)C(=O)NC1CCCCC1", "note": "(centres undefined)", "IFI": "4.21%"}
{"molecule": "COc1ccc(-c2ccc(C=NNC(=O)CNC(=O)c3ccc4c(c3)OCO4)o2)cc1Cl", "IFI": "0%"}
{"molecule": "N#CC(c1ccc(C(F)(F)F)cc1)c1ccc2c(C(F)(F)F)cc(C(F)(F)F)nc2n1", "note": "(centres undefined)", "IFI": "26.3%"}
{"molecule": "O=C(C[n+]1cc(-c2ccc(Cl)cc2)n2c1CCC2)c1ccc(C2CCCCC2)cc1", "IFI": "27.5%"}
{"molecule": "CC1CN(C(=O)C(Cc2c[nH]c3ccccc23)NC(=O)C(c2ccccc2)c2ccccc2)CCN1C(=O)NCc1ccccc1", "note": "(centres undefined)", "IFI": "0%"}
{"molecule": "c1ccc(Nc2nc(-c3ccccn3)cs2)nc1", "IFI": "18.1%"}
{"molecule": "Brc1ccc(C=NNc2nc3ccccc3[nH]2)cc1", "IFI": "9.02%"}
{"molecule": "COc1ccc(CCNc2nc(NCCCn3ccnc3)ncc2C(=O)NCC(C)C)cc1OC", "IFI": "1.92%"}
